Values joined by “and” are separate entries in the source; they are usually repeats but may differ in a detail not shown here. Equal entries are not always repeated. A number with no mark means an inactive call. Calls follow the shape of the full dose curve.

We go through 40 molecules from PubChem BioAssay (NCATS).
Potency is read from the fitted curve at half-maximal effect.

Chain of Glucocorticoid receptor (Homo sapiens) (P04150 whole entry, looked up): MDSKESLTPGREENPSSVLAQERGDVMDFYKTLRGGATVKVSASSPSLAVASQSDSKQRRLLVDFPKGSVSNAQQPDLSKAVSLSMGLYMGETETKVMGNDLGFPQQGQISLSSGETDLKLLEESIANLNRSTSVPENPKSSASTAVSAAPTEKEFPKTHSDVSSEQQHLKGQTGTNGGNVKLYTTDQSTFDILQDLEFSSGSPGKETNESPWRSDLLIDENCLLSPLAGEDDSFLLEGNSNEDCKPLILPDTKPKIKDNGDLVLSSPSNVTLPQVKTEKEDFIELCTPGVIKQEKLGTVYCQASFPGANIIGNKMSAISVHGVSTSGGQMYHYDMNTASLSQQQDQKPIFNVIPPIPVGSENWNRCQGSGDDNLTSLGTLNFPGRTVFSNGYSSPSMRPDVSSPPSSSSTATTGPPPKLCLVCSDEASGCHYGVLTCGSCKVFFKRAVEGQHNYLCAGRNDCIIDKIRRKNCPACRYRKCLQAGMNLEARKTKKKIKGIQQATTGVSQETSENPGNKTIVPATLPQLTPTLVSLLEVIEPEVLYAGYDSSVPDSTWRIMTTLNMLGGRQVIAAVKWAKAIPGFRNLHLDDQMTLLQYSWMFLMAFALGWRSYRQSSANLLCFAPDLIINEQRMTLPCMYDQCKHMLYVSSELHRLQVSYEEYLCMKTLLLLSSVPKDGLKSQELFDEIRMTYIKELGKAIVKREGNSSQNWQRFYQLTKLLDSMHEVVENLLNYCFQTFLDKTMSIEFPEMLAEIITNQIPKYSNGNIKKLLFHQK

The target of the assay is Glucocorticoid receptor (Homo sapiens) (UniProt P04150). In words: GR-EFC Redistribution (AID 451). To be noted: CHO-K1 GR-EFC translocation, beta-gal luminescence, 2 h. The text has this:
NIH Molecular Libraries Screening Centers Network [MLSCN]
NIH Chemical Genomics Center [NCGC]
The glucocorticoid receptor (GR) is a cytoplasmic receptor that belongs to the nuclear receptor family of ligand-dependent transcription factors. Upon glucocorticoid binding to its receptor, the glucocorticoid-GR complex translocates into the nucleus, where it binds as a dimer to specific DNA sequences (glucocorticoid response elements), enhancing or suppressing transcription of a wide variety of glucocorticoid-responsive genes. In addition to their important roles in normal physiology and metabolism, glucocorticoids are administered exogenously as treatments for a wide variety of allergic, autoimmune, and neoplastic conditions. Identification of compounds that modulate aspects of GR signalling would be useful in dissecting glucocorticoid response pathways as well as developing GR modulators with more targeted clinical effects.
Traditionally, GR modulators have been identified using receptor binding or direct transactivation assays. However, assays for glucocorticoid-dependent nuclear translocation can also be used to screen for compounds affecting GR signaling.
Immunocytochemical staining has been used to assay for GR translocation, but is not suitable for high throughout screening due to the multiple reagent addition and wash steps required. Recently, a novel cell-based GR assay in Enzyme Fragment Complementation (EFC) format was developed by DiscoveRx (Fremont, CA). The assay uses EFC of b-galactosidase (b-gal) as an indicator of GR-translocation in engineered CHO-K1 biosensor cells. The enzyme acceptor (EA) fragment of b-gal resides in the nucleus , as designed through the use of a proprietary set of sequence additions and modifications. The small peptide enzyme donor (ED) fragment of b-gal is fused directly to the C-terminus of GR, and is localized in the cytoplasm is the absence of receptor signaling. Upon binding to a GR ligand, the complex translocates to the nucleus, where intact enzyme activity is restored by complementation and b-gal activity is detected. We optimized this GR-EFC assay in homogenous 1536-well plate assay format for high throughput screening.
NCGC Assay Protocol Summary:
CHO-K1 cells stably expressing NLS-enzyme acceptor fragment (EA) of b-gal and GR-enzyme donor (ED) fragment of b-gal were maintained in F12 medium (Invitrogen, Carlsbad, CA) at 37 Celsius degrees under a humidified atmosphere containing 5% CO2 and 95% air. The medium contained 10% FBS, 2 mM L-glutamine, 50 U/ml penicillin 50 ug/ml streptomycin, and 250 ug/ml hygromycin and 500 ug/ml G418 (Invitrogen).
GR-translocation was measured beta-gal enzyme activity using the PathHunter Detection Kit containing cell membrane permeablizing reagent and beta-gal substrate (DiscoveRx, Fremont, CA). All compounds were screened as titrations from 0.6 nM to 46 uM final concentration. The assay was performed in 1536-well format as follows:
5 uL cell suspension (1,000 cells)/well
Incubation at 37 Celsius degrees for two hours
1.25 uL 1X detection buffer from the kit supplied by DiscoveRx
Incubation at room temperature for one hour
Read plate in luminescence mode in ViewLux plate reader (PerkinElmer)
Keywords: NIH Roadmap, MLSCN, MLI, MLSMR, GR-EFC, GREFC, qHTS, NCGC
Consider `Nc1nc(N)c(Cn2ccnc2)c(=O)[nH]1`, for which the Potency is greater than 9.22 µM.

Turning to `C[C@@]12CC[C@H]3[C@@H](CC[C@H]4C[C@@H](O)CC[C@]43C)[C@H]1CC[C@@H]2C(=O)C[C@H](O)C(F)(F)F`, the Potency was greater than 9.22 µM.

In the case of `[N-]=[N+]=NCC(=O)c1c[nH]c(=O)[nH]c1=O`, the Potency is greater than 9.22 µM.

Consider `CC(C)CCC1(CCN)C(=O)NC(=O)NC1=O`, for which the Potency was greater than 9.22 µM.

For the molecule `C[C@H](CC(C#N)(c1ccccc1)c1ccccc1)N1CCCCC1`, the Potency was greater than 9.22 µM.

Turning to `NC1(P(=O)(O)O)CCCCC1`, the Potency is greater than 9.22 µM.

Regarding `C[C@]12CC[C@H](O)CC1=CC[C@@H]1[C@H]2CC[C@]2(C)C(=O)CC[C@H]12`, the Potency was greater than 46 µM.

Consider `C[C@]12CN(CC[N+](C)(C)C)C[C@]1(C)[C@@H]1CC[C@@H]2O1`, for which the Potency was greater than 9.22 µM.

Consider `O=C(c1ccccc1)[C@H]1[C@H](c2ccccc2[N+](=O)[O-])N1C1CCCCC1` (stereo not given in full), for which the Potency was greater than 9.22 µM.

Take `Cc1c([C@@H](C)[C@H]2NC[C@H](C)C[C@@H]2O)ccc2c1C[C@@H]1[C@H]2CC=C2C[C@@H](O)CC[C@@]21C`: the Potency was greater than 9.22 µM.

Consider `COc1cc([C@@H](O)CN)ccc1O`, for which the Potency is greater than 46 µM.

For `C[Se]C[C@@H](N)C(=O)O`, the Potency is greater than 46 µM.

For the molecule `NNc1c(C(N)=O)c2c(N)ncnc2n1[C@@H]1O[C@H](CO)[C@@H](O)[C@@H]1O`, the Potency was greater than 9.22 µM.

In the case of `CCSCC[C@H](N)C(=O)O`, the Potency is greater than 9.22 µM.

For `Cc1ccc(S(=O)ON2CCC(C(=O)O)(c3ccccc3)CC2)cc1` (stereo not given), the Potency was greater than 9.22 µM.

Take `CN(C)CCCNc1c2c(nc3ccc(Cl)cc13)CCCC2`: the Potency is greater than 9.22 µM.

Turning to `CCNC(C)(C)[C@@H](SS)c1ccc(Br)cc1`, the Potency is greater than 9.22 µM.

Take `Cc1ccc(NC(=[OH+])c2cc3ccccc3cc2O)c(C)c1.Cc1ccc(NC(=[OH+])c2cc3ccccc3cc2O)c(C)c1.[Ni]`: the Potency is greater than 9.22 µM.

For `CCCN1CC[C@@H]2c3cc(O)ccc3CC[C@H]21`, the Potency is greater than 46 µM.

Regarding `Oc1ccc(CCNCc2cc3c(cc2Br)OCO3)cc1`, the Potency is greater than 9.22 µM.

Consider `N=C(N)n1cc(/C=N\N=C(N)N)cn1`, for which the Potency is greater than 9.22 µM.

With `CN(C)[C@@H]1C(=O)C(C(N)=O)=C(O)[C@]2(O)C(=O)C3=C(O)c4c(O)cccc4[C@](C)(O)[C@H]3C[C@@H]12`, the Potency was greater than 9.22 µM.

Turning to `CSC([N-]/N=C/c1cccc(C)n1)=[S]=[Cu].CS[C@H]([S-])[N-]/N=C/c1cccc(C)n1`, the Potency was greater than 9.22 µM.

As for `CN[C@H]1[C@H](C)O[C@@H](O[C@@H]2C/C=C(/C)C/C(C)=C\C=C/CC[C@@H](C)CNC(=O)/C=C\C=C/[C@H]2C)C[C@@H]1O`, the Potency is greater than 9.22 µM.

`O=C(O)CS(=O)(=O)C(c1ccccc1)c1ccccc1`: the Potency was greater than 9.22 µM.

With `O=C(O)[C@H]1[O][Sb][O][C@@H](C(=O)O)C1O` (stereo not given in full), the Potency was greater than 9.22 µM.

Consider `CC1=C2C(=O)[C@@H]3[C@@H](CC=C4C[C@@H](O)CC[C@@]43C)[C@H]2CC[C@@]12O[C@H]1C[C@H](C)CN[C@H]1[C@@H]2C`, for which the Potency is greater than 9.22 µM.

For the molecule `O=C(Nc1cc[c]([Sb](=[O])([OH])[OH])cc1)c1ccccc1`, the Potency was greater than 9.22 µM.

Consider `C[C@H]1CC[C@@]2(NC1)O[C@@H]1C[C@@H]3[C@@H]4CC=C5C[C@@H](O)CC[C@]5(C)[C@@H]4CC[C@]3(C)[C@H]1[C@@H]2C`, for which the Potency was greater than 9.22 µM.

For `NC(N)=NCCN=C(N)N`, the Potency was greater than 9.22 µM.

As for `C[C@@H](Cc1ccc(O)cc1)NC[C@@H](O)c1cc(O)cc(O)c1`, the Potency is > 46 µM and > 20.6 µM.

On to `CS(=N)(=O)CC[C@H](N)P(=O)(O)O` (stereo not given in full), for which the Potency is greater than 9.22 µM.

For the molecule `NCCP(=O)(O)O`, the Potency was greater than 9.22 µM.

With `O=[As](O)(O)c1ccc(N=Nc2ccc(O)cc2)cc1`, the Potency is greater than 9.22 µM.

In the case of `CC(C)[C@@]1(NC(=O)[C@H]2C[C@H]3c4cccc5[nH]cc(c45)C[C@@H]3N(C)C2)O[C@]2(O)[C@H]3CCCN3C(=O)[C@H](Cc3ccccc3)N2C1=O`, the Potency was greater than 46 µM.

`N[C@@H](Cc1cc(Br)c(O)c(Br)c1)C(=O)O`: the Potency was greater than 9.22 µM.

Consider `NCCc1c[nH]c2ccc(OC(=O)C(=O)O)cc12`, for which the Potency is greater than 9.22 µM.

In the case of `CCC1(CCSC(=N)N)C(=O)NC(=O)NC1=O`, the Potency was greater than 9.22 µM.

Take `C[C@@]12CC[C@H]3[C@@H](CC[C@@H]4C[C@H](O)CC[C@]43C)[C@H]1CC[C@H]2O`: the Potency is greater than 46 µM.

In the case of `Cc1nc2ccccc2cc1C[N+]12CN3CN(CN(C3)C1)C2`, the Potency is greater than 9.22 µM.
